Test results published in PMC9911399, “Two distinct binding modes provide the RNA-binding protein RbFox with extraordinary sequence specificity”.
Residue numbers refer to the chain shown, from its start. Over roughly 16,000 sequences, “ka relative to ugcaugu” has its median near 0.0091; the highest 2% begin near 0.032. Shown is part of a subset that was picked to be rich in the highest values.

T1: RBFOX1 RRM (Homo sapiens, UniProt Q9NWB1 109-208)
T1 sequence: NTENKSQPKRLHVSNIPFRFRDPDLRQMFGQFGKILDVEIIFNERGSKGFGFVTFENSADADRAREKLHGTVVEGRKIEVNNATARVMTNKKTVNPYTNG

B1: ACGCAUG (DNA:RNA)
RNA: GGGAGACCGGAAUUCAGAUUGUCCACGCAUGUUAAAUCCCGUCGUAGCCACCA
DNA 1: CAATCTGAATTCCGGTCTCCC
DNA 2: TGGTGGCTACGACGGGATT
B2: CCCCGCA (DNA:RNA)
RNA: B1 RNA with A25C, G27C, A29G, U30C, G31A
DNA 1: CAATCTGAATTCCGGTCTCCC
DNA 2: TGGTGGCTACGACGGGATT
B3: CGCAUGU (DNA:RNA)
RNA: GGGAGACCGGAAUUCAGAUUGUCCCGCAUGUUUAAAUCCCGUCGUAGCCACCA
DNA 1: CAATCTGAATTCCGGTCTCCC
DNA 2: TGGTGGCTACGACGGGATT
B4: UCCGUCU (DNA:RNA)
RNA: B3 RNA with C25U, G26C, A28G, G30C
DNA 1: CAATCTGAATTCCGGTCTCCC
DNA 2: TGGTGGCTACGACGGGATT
B5: GGCAGGC (DNA:RNA)
RNA: B3 RNA with C25G, U29G, U31C
DNA 1: CAATCTGAATTCCGGTCTCCC
DNA 2: TGGTGGCTACGACGGGATT
B6: AAGCGUG (DNA:RNA)
RNA: B1 RNA with C26A, A29G
DNA 1: CAATCTGAATTCCGGTCTCCC
DNA 2: TGGTGGCTACGACGGGATT
B7: UUGAUCA (DNA:RNA)
RNA: B3 RNA with C25U, G26U, C27G, G30C, U31A
DNA 1: CAATCTGAATTCCGGTCTCCC
DNA 2: TGGTGGCTACGACGGGATT
B8: GGGCUGG (DNA:RNA)
RNA: B1 RNA with A25G, C26G, A29U, U30G
DNA 1: CAATCTGAATTCCGGTCTCCC
DNA 2: TGGTGGCTACGACGGGATT
B9: AACCGCC (DNA:RNA)
RNA: B1 RNA with C26A, G27C, A29G, U30C, G31C
DNA 1: CAATCTGAATTCCGGTCTCCC
DNA 2: TGGTGGCTACGACGGGATT
B10: UCGCAUC (DNA:RNA)
RNA: B1 RNA with A25U, G31C
DNA 1: CAATCTGAATTCCGGTCTCCC
DNA 2: TGGTGGCTACGACGGGATT
B11: UCGCAUA (DNA:RNA)
RNA: B1 RNA with A25U, G31A
DNA 1: CAATCTGAATTCCGGTCTCCC
DNA 2: TGGTGGCTACGACGGGATT
B12: UCGCAUG (DNA:RNA)
RNA: B1 RNA with A25U
DNA 1: CAATCTGAATTCCGGTCTCCC
DNA 2: TGGTGGCTACGACGGGATT
B13: GUAAGUA (DNA:RNA)
RNA: B1 RNA with A25G, C26U, G27A, C28A, A29G, G31A
DNA 1: CAATCTGAATTCCGGTCTCCC
DNA 2: TGGTGGCTACGACGGGATT
B14: UCACAAA (DNA:RNA)
RNA: B1 RNA with A25U, G27A, U30A, G31A
DNA 1: CAATCTGAATTCCGGTCTCCC
DNA 2: TGGTGGCTACGACGGGATT
B15: GAGCAAA (DNA:RNA)
RNA: B1 RNA with A25G, C26A, U30A, G31A
DNA 1: CAATCTGAATTCCGGTCTCCC
DNA 2: TGGTGGCTACGACGGGATT
B16: CUUUGUC (DNA:RNA)
RNA: B1 RNA with A25C, C26U, G27U, C28U, A29G, G31C
DNA 1: CAATCTGAATTCCGGTCTCCC
DNA 2: TGGTGGCTACGACGGGATT
B17: AUCCCAA (DNA:RNA)
RNA: B1 RNA with C26U, G27C, A29C, U30A, G31A
DNA 1: CAATCTGAATTCCGGTCTCCC
DNA 2: TGGTGGCTACGACGGGATT
B18: GGAUUCA (DNA:RNA)
RNA: B3 RNA with C25G, C27A, A28U, G30C, U31A
DNA 1: CAATCTGAATTCCGGTCTCCC
DNA 2: TGGTGGCTACGACGGGATT
B19: GGGAUCG (DNA:RNA)
RNA: B3 RNA with C25G, C27G, G30C, U31G
DNA 1: CAATCTGAATTCCGGTCTCCC
DNA 2: TGGTGGCTACGACGGGATT
B20: GGAAUCG (DNA:RNA)
RNA: B3 RNA with C25G, C27A, G30C, U31G
DNA 1: CAATCTGAATTCCGGTCTCCC
DNA 2: TGGTGGCTACGACGGGATT
B21: CGGAUCG (DNA:RNA)
RNA: B3 RNA with C27G, G30C, U31G
DNA 1: CAATCTGAATTCCGGTCTCCC
DNA 2: TGGTGGCTACGACGGGATT
B22: GGAUCGU (DNA:RNA)
RNA: B3 RNA with C25G, C27A, A28U, U29C
DNA 1: CAATCTGAATTCCGGTCTCCC
DNA 2: TGGTGGCTACGACGGGATT
B23: GGGAUCA (DNA:RNA)
RNA: B3 RNA with C25G, C27G, G30C, U31A
DNA 1: CAATCTGAATTCCGGTCTCCC
DNA 2: TGGTGGCTACGACGGGATT
B24: GGGAUCC (DNA:RNA)
RNA: B3 RNA with C25G, C27G, G30C, U31C
DNA 1: CAATCTGAATTCCGGTCTCCC
DNA 2: TGGTGGCTACGACGGGATT
B25: GGAUCCG (DNA:RNA)
RNA: B1 RNA with A25G, C26G, G27A, C28U, A29C, U30C
DNA 1: CAATCTGAATTCCGGTCTCCC
DNA 2: TGGTGGCTACGACGGGATT
B26: CGGAUCA (DNA:RNA)
RNA: B3 RNA with C27G, G30C, U31A
DNA 1: CAATCTGAATTCCGGTCTCCC
DNA 2: TGGTGGCTACGACGGGATT
B27: UAUUAAG (DNA:RNA)
RNA: B1 RNA with A25U, C26A, G27U, C28U, U30A
DNA 1: CAATCTGAATTCCGGTCTCCC
DNA 2: TGGTGGCTACGACGGGATT
B28: UCGCAGA (DNA:RNA)
RNA: B1 RNA with A25U, U30G, G31A
DNA 1: CAATCTGAATTCCGGTCTCCC
DNA 2: TGGTGGCTACGACGGGATT
B29: AUACCGG (DNA:RNA)
RNA: B1 RNA with C26U, G27A, A29C, U30G
DNA 1: CAATCTGAATTCCGGTCTCCC
DNA 2: TGGTGGCTACGACGGGATT
B30: ACGUGUU (DNA:RNA)
RNA: B1 RNA with C28U, A29G, G31U
DNA 1: CAATCTGAATTCCGGTCTCCC
DNA 2: TGGTGGCTACGACGGGATT
B31: GCAGUUG (DNA:RNA)
RNA: B1 RNA with A25G, G27A, C28G, A29U
DNA 1: CAATCTGAATTCCGGTCTCCC
DNA 2: TGGTGGCTACGACGGGATT

Each binder was assayed against T1, RBFOX1 RRM (assay: EMSA; HiTS-Eq, 1 nM pool, 10 min; buffer printed only for the single-RNA assays: 10 mM Tris pH 7.5, 150 mM NaCl, 3.4 mM EDTA, 0.001% NP-40, 30 C). Settings: tags: His6 N-terminal (pET28a); label: 5' 32P.
Procedure, shortened: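 A pool of RNA with 7 randomized nucleotides, 5′-radiolabelled and with DNA-annealed flanks, was equilibrated at 1 nM for 10 min in 50 µL with purified RbFox RRM, wild type or mutant, across increasing protein concentrations. Free RNA was separated by 8% native PAGE, excised, reverse-transcribed, barcoded by PCR and sequenced. Relative association constants were obtained from read-count changes of each RNA species versus the control reaction and normalised to the cognate motif.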

Binder	binding signal
B1	0.697 KA relative to UGCAUGU
B2	0.0132 KA relative to UGCAUGU
B3	0.735 KA relative to UGCAUGU
B4	0.0154 KA relative to UGCAUGU
B5	0.0103 KA relative to UGCAUGU
B6	0.0169 KA relative to UGCAUGU
B7	0.0152 KA relative to UGCAUGU
B8	0.0301 KA relative to UGCAUGU
B9	0.00718 KA relative to UGCAUGU
B10	0.0121 KA relative to UGCAUGU
B11	0.00838 KA relative to UGCAUGU
B12	0.809 KA relative to UGCAUGU
B13	0.00628 KA relative to UGCAUGU
B14	0.00202 KA relative to UGCAUGU
B15	0.00616 KA relative to UGCAUGU
B16	0.0202 KA relative to UGCAUGU

Binder	binding signal
B17	0.00187 KA relative to UGCAUGU
B18	0.0122 KA relative to UGCAUGU
B19	0.0449 KA relative to UGCAUGU
B20	0.0216 KA relative to UGCAUGU
B21	0.0358 KA relative to UGCAUGU
B22	0.0112 KA relative to UGCAUGU
B23	0.0351 KA relative to UGCAUGU
B24	0.0157 KA relative to UGCAUGU
B25	0.00934 KA relative to UGCAUGU
B26	0.0199 KA relative to UGCAUGU
B27	0.0136 KA relative to UGCAUGU
B28	0.013 KA relative to UGCAUGU
B29	0.00158 KA relative to UGCAUGU
B30	0.0131 KA relative to UGCAUGU
B31	0.0127 KA relative to UGCAUGU
